PD-1 reversal – activators reversing PD-1 mediated T-cell inhibition. primary human CD4 T cells, PD-L1 beads, CellTiter-Glo 96 h. activation, % (concentration not given with the values). 29,000 tested, under 10 active; call rule not given here;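 further: 0% = median vehicle wells and 100% = positive control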
NOMO-1 viab – STK33 inhibitor candidate reducing NOMO-1 cell viability. NOMO-1 AML viability, CellTiter-Glo luminescence, 72 h. inhibition, % (test concentration not listed). hit rate 7.5% among 37,000; in the data active means inhibition above about 80%; inconclusive means no clear call, values can overlap the other calls
MITF inh – MITF inhibition | TRPM1 promoter luciferase, luminescence, 24 h | AID 2240 | hit rate 0.28% among 37,000 | inhibition, % (test concentration not listed); in the data active means inhibition above about 85%; inconclusive means no clear call, values can overlap the other calls; inactive means below about 68%;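 further: human melanocyte line stably carrying TRPM1 promoter luciferase reporter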
Shh pathway inh – blocks Sonic Hedgehog signaling; Shh-LIGHT2 Gli-luciferase reporter, 30 h; inhibition, % (no concentration beside the values); AID 2313; hit rate 2.1% among 22,000;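 active means mean inhibition across valid replicates above about 65%, limit read from the data; inconclusive means mean under the limit, yet half or more replicates past it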;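 further: pathway switched on by Shh-conditioned medium diluted 1 in 25 in low serum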
The depositor's hits bear a star; ? = inconclusive; . = no result given; ! = a repeat was not active. Rows were chosen to be rich in hits. Some 7.9% of all compounds tested hit in one or more screens of this group.

SMILES | PD-1 reversal | NOMO-1 viab | MITF inh | Shh pathway inh
Cc1nc2ccc(F)cc2c2c1CCN2c1ccc(Cl)cc1 | -5.9 | 107.1* | 43.7 | .
N#C/C(=C\Nc1cnccn1)S(=O)(=O)c1ccc(C(F)(F)F)cn1 | 0.7 | 15.5 | 14.1 | -13.3
Cc1ccc(S(=O)(=O)Nc2ccc3c(c2)C(=O)N([C@@H](C)CO)C[C@H](C)[C@@H](CN(C)Cc2ccc(-c4ccccc4)cc2)O3)cc1 | 0.0 | 58.8 | 3.3 | .
C[C@H](CO)N1C[C@H](C)[C@H](CN(C)C(=O)Nc2ccc(C(F)(F)F)cc2)Oc2c(NS(=O)(=O)c3ccc(F)cc3)cccc2C1=O | -3.8 | 84.2* | 29.6 | 15.5
C[C@H](CO)N1C[C@H](C)[C@H](CN(C)Cc2ccc(C(=O)O)cc2)Oc2ccc(NC(=O)Nc3cccc4ccccc34)cc2CC1=O | 1.1 | 8.9 | -5.1 | .
C[C@@H]1CN([C@H](C)CO)C(=O)c2cccc(NC(=O)Nc3ccc(C(F)(F)F)cc3)c2O[C@@H]1CN(C)C(=O)Nc1ccc(C(F)(F)F)cc1 | 1.5 | 98.2* | 20.5 | 1.8
Cc1ccnc(NC(c2ccccn2)c2ccc3ccc(C)nc3c2O)c1 (stereo unspecified) | -14.4 | 116.2* | 75.0 | .
COc1ccc(S(=O)(=O)Nc2cccc3c2O[C@@H](CN(C)Cc2ccc(C(=O)Nc4ccccc4N)cc2)[C@@H](C)CN([C@H](C)CO)C3=O)cc1 | 1.7 | 110.3* | 33.8 | .
CCCOc1ccc(C2C(C(=O)Nc3ccccc3OC)=C(C)Nc3ncnn32)cc1OC (stereo unspecified) | -5.0 | 20.0 | -13.7 | .
C[C@H]1CN([C@@H](C)CO)C(=O)Cc2cc(NC(=O)Nc3ccc(C(F)(F)F)cc3)ccc2O[C@@H]1CN(C)Cc1ccc(-c2ccccc2)cc1 | -0.4 | 127.0* | 13.8 | -12.9
C[C@H]1CN([C@@H](C)CO)C(=O)c2cc(NC(=O)Nc3ccc(F)cc3)ccc2O[C@H]1CN(C)Cc1ccc(C(F)(F)F)cc1 | -2.9 | 52.1 | 29.8 | 14.2
C[C@@H]1CN([C@H](C)CO)C(=O)Cc2cc(NC(=O)Nc3ccc(F)cc3)ccc2O[C@H]1CN(C)CC1CCCCC1 | . | ? | 12.1 | -57.9
C=CCC1OC(=O)CCNC(=O)C(C)N(C)C(=O)C(C(C)C)N(C)C(=O)C(C(C)CC)NC(=O)C2CCCN2C1=O (stereo unspecified) | 0.6 | 112.0* | -66.3 | 38.3
COc1cc(-c2nnc(SCC(=O)c3ccc(Cl)cc3)n2C)cc(OC)c1OC | 0.0 | 33.8 | 1.6 | .
C=CC1CN(C(C)=O)CCC1CCC(=O)c1ccnc2ccccc12 (stereo unspecified) | -2.2 | 23.8 | 62.0 | -17.2
COC(=O)c1cc(OC)c(OC)cc1NC(=S)N1CCC(C(N)=O)(N2CCCCC2)CC1 | -0.4 | -17.0 | 2.7 | .
CC(C)(C)c1ccc(C(=O)Nc2ccc(NC(=O)c3ccccc3F)cc2)cc1 | -0.4 | 125.2* | 9.5 | 15.3
Cc1cc(C)c(C#N)c(SCC(=O)c2cc3ccccc3oc2=O)n1 | . | 8.3 | -46.6 | .
C[C@H](CO)N1C[C@H](C)[C@H](CN(C)C(=O)Nc2ccc(C(F)(F)F)cc2)Oc2ccc(NC(=O)Nc3cccc4ccccc34)cc2CC1=O | . | 45.8 | 19.4 | 5.5
C[C@@H]1CN([C@H](C)CO)C(=O)Cc2cc(NC(=O)Nc3ccccc3)ccc2O[C@H]1CN(C)Cc1ccc(Oc2ccccc2)cc1 | 2.7 | 72.0 | 6.0 | -3.3
CCCOc1ccc(C2C3=C(CCCC3=O)OC3=C2C(=O)CCC3)cc1OCC | -0.2 | 38.0 | 14.7 | 13.6
C[C@@H]1CN([C@H](C)CO)C(=O)c2cccc(NC(=O)NC3CCCCC3)c2O[C@H]1CN(C)Cc1ccc(C(=O)O)cc1 | 0.7 | 13.7 | -1.3 | 10.6
C[C@@H]1CN([C@H](C)CO)C(=O)Cc2cc(NC(=O)NC3CCCCC3)ccc2O[C@@H]1CN(C)Cc1ccccc1 | -0.9 | 41.5 | 10.7 | 19.0
O=C1N=c2ccccc2=N/C1=N\C(=S)Nc1ccccc1 | -3.0 | 121.8* | 8.7 | 39.6
C[C@H]1CN([C@@H](C)CO)C(=O)Cc2cc(NS(=O)(=O)c3ccc(F)cc3)ccc2O[C@@H]1CN(C)CC1CCCCC1 | -1.4 | 123.2* | 7.0 | 21.1
SMILES | PD-1 reversal | NOMO-1 viab | MITF inh | Shh pathway inh
C[C@H]1CN([C@@H](C)CO)C(=O)c2cccc(NC(=O)Nc3ccccc3)c2O[C@@H]1CN(C)Cc1ccc(C(F)(F)F)cc1 | 1.6 | 104.0* | 41.3 | 4.9
Cn1c(SCC(=O)Nc2ccc(Br)cc2)nnc1-c1ccccn1 | 1.9 | -13.5 | 5.4 | .
O=C(NCCO)c1ccc(N2C(=O)c3ccccc3C2=O)cc1 | 1.0 | -0.6 | -25.7 | -21.8
COC(=O)c1cccc(NC(=O)COc2ccc(OC)cc2)c1C | 0.0 | 15.3 | -22.8 | .
OC(Cc1cccnc1)(c1ccccc1)c1ccccc1 | -0.7 | 8.9 | 26.9 | 70.6*
COc1ccc(S(=O)(=O)Nc2ccc3c(c2)CC(=O)N([C@@H](C)CO)C[C@@H](C)[C@@H](CN(C)CC2CC2)O3)cc1 | 1.2 | 6.9 | -7.8 | .
C[C@@H]1CN([C@@H](C)CO)C(=O)c2cc(NC(=O)Cc3cn(C)c4ccccc34)ccc2O[C@@H]1CN(C)Cc1ccc(C(=O)Nc2ccccc2N)cc1 | -3.5 | 99.4* | 0.2 | .
C[C@@H]1C[C@@H]2O[C@H]2/C=C/C=C\C(=O)Cc2c(Cl)c(O)cc(O)c2C(=O)O1 | -7.2 | 118.3* | 3.4 | 42.6
C[C@H](CO)N1C[C@H](C)[C@H](CN(C)Cc2ccc(C(=O)Nc3ccccc3N)cc2)Oc2ccc(NC(=O)Cc3cn(C)c4ccccc34)cc2CC1=O | -5.1 | 127.0* | 6.0 | .
Cc1cc(C(=O)Nc2cccc3c2O[C@@H](CN(C)Cc2ccc(Oc4ccccc4)cc2)[C@H](C)CN([C@@H](C)CO)C3=O)n(C)n1 | -8.2 | 101.8* | 53.2 | -35.2
C[C@H]1CN([C@@H](C)CO)C(=O)Cc2cc(NS(C)(=O)=O)ccc2O[C@@H]1CN(C)Cc1ccc(C(=O)Nc2ccccc2N)cc1 | 0.2 | 16.2 | -7.2 | .
O=c1c(C=Nc2ccccc2)c(Nc2ccccc2)[nH]n1-c1ccccc1 | 4.5 | 102.1* | 25.1 | 17.1
COc1cc(O)c2c(=O)c(OC)c(-c3ccc(OC)c(OC)c3)oc2c1 | 0.3 | 30.6 | -15.2 | -4.8
CN(C)CCNc1nc(-c2noc(NCCN(C)C)n2)no1 | 0.8 | -31.1 | -14.1 | 6.4
CN(C)C(=O)C(CCN1CCC(O)(c2ccc(Cl)cc2)CC1)(c1ccccc1)c1ccccc1 | 1.3 | 138.1*! | -5.9 | 57.8
C[C@H]1CN([C@@H](C)CO)C(=O)Cc2cc(NC(=O)Nc3ccc(C(F)(F)F)cc3)ccc2O[C@H]1CN(C)Cc1ccc(Oc2ccccc2)cc1 | 1.2 | 25.5 | -4.1 | -23.6
COc1ccc(NC(=O)CSc2ncnc3c2sc2nc(N4CCOCC4)c4c(c23)CC(C)(C)OC4)cc1 | -5.9 | 99.5* | -10.0 | .
CC1=CC(C)(C)N2C(=O)C(=O)c3cc(OC(=O)CN4C(=O)c5ccccc5C4=O)cc1c32 | -7.1 | 115.4* | -29.8 | .
C[C@H](CO)N1C[C@H](C)[C@@H](CN(C)Cc2ccc(C(=O)O)cc2)Oc2ccc(NC(=O)Nc3ccc(C(F)(F)F)cc3)cc2C1=O | 1.9 | -1.3 | -12.1 | .

Screening data deposited in PubChem by Broad Institute.
